Source: PubChem BioAssay (National Center for Advancing Translational Sciences (NCATS))
SW480 rerep – A quantitative high throughput screen for small molecules that induce DNA re-replication in SW480 colon adenocarcinoma cells | SW480 DNA re-replication, Hoechst DNA content imaging, 48 h | Potency, µM (series often up to 46.1 µM), hits mostly activators | 1.8% of 340,000 active | AID 624297, 2012; also: nearly all actives have a fitted effect of over 55% in size
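Readout is total intensity of Hoechst-stained nuclei, excited at 405 nm and collected at 500-530 nm. Compound treatment lasted 48 hr at 37 C in 5% CO2 before staining.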
Chronic BCR inh – qHTS Assay to Find Inhibitors of Chronic Active B-Cell Receptor Signaling; ABC-DLBCL IkBa-CBG/CBR reporter, luminescence ratio, 4 h; Potency, µM (titrated, usually from 46.1 µM), most hits filed as inhibitors; 0.05% of 340,000 active; active = well fitted inhibition curve with a large enough effect in the signal ratio, with a control signal flat, not every such curve was filed as active; inconclusive = small, poorly fitted or top-dose-only effect, or effect the other way, or a change in a side signal; the % refers to the signal ratio
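Concentration-response series (up to 46 uM) were applied to TMD8 dual-reporter cells for 4 h at 37C with doxycycline. Green/red ratio, after filter-overlap correction, defined %Activity; red signal alone was normalised to basal cells and zero luminescence.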
DT40 TDP1 no CPT – qHTS for Inhibitors of human tyrosyl-DNA phosphodiesterase 1 (TDP1): qHTS in cells in absence of CPT; DT40 Tdp1-/- hTDP1 cells, no CPT, ATP luminescence, 48 h; Potency, µM (top dose mostly 46.2 µM), hits mostly inhibitors; 15% of 420,000 active; AID 686978, 2013; also: nearly all actives have a fitted effect of over 55% in size
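DT40 Tdp1-/-;hTDP1 cells, no CPT (DMSO vehicle only), 400 cells/well; compounds pin-transferred; ≥48 hr, 37 °C; CellTiter-Glo 30 min RT dark, luminescence read.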
MCF10A rerep – A quantitative high throughput screen for small molecules that induce DNA re-replication in MCF 10a normal breast cells; MCF 10A DNA re-replication, Hoechst nuclear intensity, 48 h; Potency, µM (series often up to 46.1 µM), actives largely listed as activators; 2.9% of 350,000 active; AID 624296, 2012; also: nearly all actives have a fitted effect of over 50% in size
TDP1 cell CPT – qHTS for Inhibitors of human tyrosyl-DNA phosphodiesterase 1 (TDP1): qHTS in cells in presence of CPT; chicken DT40 Tdp1-/-;hTDP1 cells + 20 nM CPT, ATP luminescence, 48 h; Potency, µM (top dose mostly 46.2 µM), most hits filed as inhibitors; 12% of 420,000 active; also: nearly all actives have a fitted effect of over 55% in size
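Chicken DT40 Tdp1-/- cells complemented with human TDP1, 400 cells/well, exposed to compounds plus 20 nM camptothecin for at least 48 h at 37 C; viability read as ATP content by CellTiter-Glo luminescence.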
IL-1B inflam inh – qHTS for Inhibitors of Inflammasome Signaling: IL-1-beta AlphaLISA Primary Screen; THP-1 LPS/ATP IL-1B secretion, AlphaLISA, 16 h; active compounds read low; activity change, % at 57.5 µM; 4.7% of 360,000 active; AID 743279, 2014; in the data active = activity change below about -50%; inconclusive = mostly about -30% to -49%
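THP-1 cells pretreated 1 hr with compounds (up to 57.5 uM final), then stimulated with LPS (250 ng/mL final) plus ATP (1.25 mM final); secreted IL-1B measured by AlphaLISA after 16 hr, decreased signal indicating inhibition.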
Numbers stand for hits; n = inactive; u = inconclusive; x = not tested or not shown; [ ] = remark or other dose. Shown are actives, neighbours in structure and some others; about 19% of the full set was active somewhere. Unless noted, calls follow the shape of the dose curve; as a rule, active = well fitted curve in the direction sought with a large enough effect; inconclusive = small, poorly fitted or top-dose-only effect, or another doubt; inactive = no such curve, though single readings can be large; an effect the other way counts as inactive or inconclusive.

SMILES | SW480 rerep | Chronic BCR inh | DT40 TDP1 no CPT | MCF10A rerep | TDP1 cell CPT | IL-1B inflam inh
O=c1ccn([C@@H]2O[C@H](CNCC3=Cc4cc(O)ccc4OC3)[C@@H](O)[C@H]2O)c(=O)[nH]1 | n | x | n | n | n | n
CC(C)(C)OC(=O)N1CCC(NC(=O)c2nc[nH]c2C(=O)NCC(=O)OCc2ccccc2)CC1 | n | n | u | u | u | n
CCOc1ccc(CCNC(=O)NCc2noc3ccc(C)cc23)cc1 | x | x | u | x | n | x
O=C(Nc1ccc2c(c1)OCCO2)c1[nH]c(C(F)(F)F)nc1-c1ccccc1 | x | x | u | x | u | n
C(=Cc1cnnc2ccccc12)c1ccccc1 | n | x | u | n | u | -62.7
CC1(C)Cc2ccccc2-c2nnc(SCC(=O)N3CCc4ccccc43)n21 | n | n | u | n | u | n
COc1ccc(-c2nc3ccccc3s2)cc1NC(=O)c1cccc(F)c1 | x | n | u | x | u | x
CCc1cccc(NC(=O)CN2C(=O)COc3ccc(S(=O)(=O)Nc4ccccc4)cc32)c1 | x | x | 23.1µM | x | u | x
CCOc1ccc(-c2cccc(NS(=O)(=O)c3ccccc3C(F)(F)F)c2)nn1 | x | x | 26µM | x | u | x
CCOc1ccccc1N(C)C(=O)c1cc(S(=O)(=O)NCc2ccc(C)cc2)ccc1F | x | n | 20.6µM | x | 18.4µM | x
CCN(CC)C(=O)CSc1nnc(CSc2ncccn2)n1C | n | n | n | n | n | n
Cn1nc(C(=O)Nc2cccc(S(=O)(=O)N3CCOCC3)c2)c2ccccc2c1=O | n | n | n | n | n | n
Cc1csc(NC(=O)c2ccc(S(=O)(=O)N(C)c3ccccc3)cc2)n1 | n | u | 13µM | u | 11.6µM | u
Cc1cc(=O)oc2c3c(cc(OCC(=O)NCC4CCC(C(=O)O)CC4)c12)OC(C)(C)CC3 (configuration not stated) | n | n | n | n | n | n
CC1(C(=O)NS(=O)(=O)c2cccs2)CCN1C(=O)c1ccco1 (configuration not stated) | x | x | n | x | n | n
COc1ccccc1-c1cc(C(=O)N/N=C/c2ccc(C)o2)c2ccccc2n1 | u | n | u | n | u | n
CC(C)(C)N(Cc1ccc2c(c1)OCO2)C(=O)/C=C\S(=O)c1ccccc1 (configuration not stated) | 9.2µM | x | 3.7µM | 10µM | 5.2µM | -61
CC(C)NC(=O)c1ccc(COc2ccc(C(C)(C)C)cc2)o1 | u | u | 13µM | u | u | n
O=C(CSc1nnc(CNC(=O)c2c(F)cccc2F)o1)NCc1ccc(F)cc1 | n | n | n | n | n | n
NC(=O)c1nsc(C(=O)N(c2ccccc2)C(C(=O)NCC2CCCO2)c2cccs2)c1N (configuration not stated) | n | n | 14.6µM | n | 23.1µM | n
COc1ccc(C2=CC(c3ccc(F)cc3)n3nnnc3N2)cc1 (configuration not stated) | 15µM | n | 18µM | 23µM | u | u
COc1cc(NC(=O)N[C@H](C(=O)O)C(C)C)cc(OC)c1 | n | n | n | n | n | n
O=C(NCCC1=CCCCC1)C1CCCN(S(=O)(=O)c2ccc(F)cc2)C1 (configuration not stated) | n[9.22 µM] | n | 20.6µM | u | 11.6µM | n
CC[C@@]1(O)C(=O)OCc2c1cc1n(c2=O)Cc2cc3c(CN(C)C)c(O)ccc3nc2-1 | u | x | 0.18µM | n | 0.15µM | -103
O=C(NC(=O)c1cc([N+](=O)[O-])ccc1Cl)C1=C(N2CCCC2)COC1=O | n | n | n | n | u | n
SMILES | SW480 rerep | Chronic BCR inh | DT40 TDP1 no CPT | MCF10A rerep | TDP1 cell CPT | IL-1B inflam inh
COc1cc(/C=N/Nc2nc3ccccc3[nH]2)cc(Br)c1OCC(=O)N(C)C | n | u | 18µM | n | u | u
O=C(Nc1ccncc1)c1cccc(S(=O)(=O)N2CCOCC2)c1 | n | n | u | n | n | n
Cc1ccc(CNC(=O)C2CCCN(Cc3cnn(-c4ccccc4)c3-n3cccc3)C2)cc1 (configuration not stated) | u | u | 21µM | n | 21µM | u
CCCN(CC(=O)Nc1ccccc1C)C(=O)c1ccc(C2SCCS2)cc1 | n | n | u | n | u | n
CN1C(=O)c2cccc3c(Cl)ccc(c23)C1=O | n | n | n | n | n | x
Cc1nn(C)c(C)c1CN(C)C(=O)c1nn2c(c1Br)NC(c1cccs1)CC2C(F)(F)F (configuration not stated) | n | n | u | n | u | n
CCCn1c2ccccc2c2cnn(CC(=O)N(C)c3ccc(F)cc3)c(=O)c21 | x | x | 18µM | x | 18µM | x
CC1(c2ccc(Cl)cc2)NC(=O)N(CC(=O)NCCC2=CCCCC2)C1=O (configuration not stated) | 0.16µM | n | n | n | u | n
O=C(CSc1ncnc2c1cnn2CCc1ccccc1)Nc1cccc(C(F)(F)F)c1 | n | u | 23.1µM | u | u | n
Cc1nn(-c2ccccc2)c(OC(=O)c2cccc(Br)c2)c1S(=O)(=O)c1ccccc1 | x | x | n | x | n | x
COc1ccc(-c2cc(-c3cccs3)nc3sc(C#N)c(N)c23)cc1 | u | n | u | 16µM | n | n
Cc1c(CC(=O)N2CCC(O)CC2)c(=O)oc2cc3c(cc12)CCC1(CCCCC1)O3 | x | x | u | x | u | n
Cc1ccsc1CCN1C(=O)N(c2ccccc2)C(=O)C1CC(=O)Nc1ccc(F)cc1 (configuration not stated) | x | x | 14.6µM | x | u | x
O=c1c2ccccc2c2ccccc2c(=O)n1Nc1ccccc1 | x | x | n | x | n | n
COc1ccc(/C=c2/sc3n(c2=O)C(c2ccccc2OC)C2=C(N=3)c3ccccc3CC2)cc1O (configuration not stated) | 5.17µM | u | 23.1µM | 18.4µM | 29.1µM | n
O=[N+]([O-])c1cccc(-c2nc(-c3cccs3)c(-c3cccs3)[nH]2)c1 | u | u | 21µM | n | 21µM | n
CC(C(=O)N(C)c1ccccc1)N1CCN(C(=O)c2ccccc2)CC1 (configuration not stated) | n | n | n | n | n | n
CCN1C(=O)[C@@H]2[C@@H](c3ccc(-c4ccc(Cl)c(Cl)c4)cc3)N3CCC[C@@]3(C(=O)OC)[C@@H]2C1=O | n | n | 7.31µM | n | 8.2µM | u
Cc1ccccc1-c1nnn(CC(=O)NC(=O)NC2CCCC2)n1 | n | u | n | n | n | -54
Cc1nc(-n2nc(C)c(Cc3ccccc3Cl)c2C)sc1C(=O)N1CCCCC1C (configuration not stated) | x | x | 21µM | x | u | x
